Values joined by “and” are separate entries in the source; they are usually repeats but may differ in a detail not shown here. Identical values can stand only once. Compounds without any hit were thinned out: in the full panel of roughly 79,000, 15% have a hit. A number with no mark means an inactive call. Active and inactive are the calls of the source. No stated cut-off is given here; in the data, active means growth inhibition above about 70%; inactive means the rest.

Assay [1] can be described thus: NCI Yeast Anticancer Drug Screen. Data for the mec2-1 strain (AID 157). As to conditions: S. cerevisiae mec2-1 strain, active compounds read high. Summed up:
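Each compound was tested on mec2-1 yeast, a strain altered in DNA damage repair or cell cycle control. Growth inhibition is reported relative to vehicle.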

The nature of assay [2]: NCI Yeast Anticancer Drug Screen. Data for the sgs1 mgt1 strain (AID 161).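 Further: 0% = growth of cultures given vehicle only.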 To be noted: S. cerevisiae sgs1 mgt1 strain, active compounds read high. Summed up:
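Inhibition of yeast growth, normalised to vehicle-treated controls, is reported for a strain bearing genetic alterations in DNA damage repair.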

Assay [3] is described as follows: NCI Yeast Anticancer Drug Screen. Data for the cln2 rad14 strain (AID 165).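 Further: 0% = growth equal to vehicle treated cultures.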 As to conditions: S. cerevisiae cln2 rad14 strain, active compounds read high. Summed up:
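Test compounds were added to cln2 rad14 yeast cultures; inhibition of growth was then determined by comparison with vehicle treatment.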

Assay [4] can be described thus: NCI Yeast Anticancer Drug Screen. Data for the bub3 strain (AID 167). As to conditions: S. cerevisiae bub3 mutant strain, active compounds read high. The method in brief: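 Steps: expose the mutant yeast strain to compound; grow alongside vehicle-treated cultures; measure growth; express inhibition against the vehicle cultures.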
Assay [5] in a line: NCI Yeast Anticancer Drug Screen. Data for the mlh1 rad18 strain (AID 175). To be noted: S. cerevisiae mlh1 rad18 strain growth inhibition, active compounds read high. Summed up: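 Inhibition values reflect reduced growth of mutant yeast versus vehicle-treated controls following compound exposure; the mutations affect DNA damage repair.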
Assay [6] in a line: NCI Yeast Anticancer Drug Screen. Data for the rad50 strain (AID 155).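 Further: 0% = growth of vehicle-only cultures of the same strain.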 To be noted: S. cerevisiae rad50 strain growth inhibition, active compounds read high. Summed up:
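Inhibition values express reduced yeast growth in compound-treated cultures relative to vehicle-treated controls.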

[7] abbreviates: at 5.0 µM (retest, dose inferred, filed as 0.5).
Setting [8] is: at 50.0 µM (retest, dose inferred, filed as 5.0).

Consider `COc1cc(O)c2c(c1)C(=O)c1cc3c(c(O)c1C2=O)C(OC1OC(C)C(O)C(O)C1OC)C(OC)C(C)(O)C3=O` (configuration not stated), for which the growth inhibition in assay [1] (setting [7]) is 35%; in assay [1] (setting [8]), 99% (active); in assay [1] (at 50.0 µM), 93.4% (active); in assay [2] (setting [7]), 35%; in assay [2] (setting [8]) it was 99% (active); in assay [2] (at 50.0 µM), 93.7% (active). The growth inhibition in assay [3] (setting [7]) was 12%; in assay [3] (setting [8]), 99% (active); in assay [3] (at 50.0 µM), 89.9% (active); in assay [4] (setting [7]) it was 15%; in assay [4] (setting [8]) it was 99% (active); in assay [4] (at 50.0 µM), 93.3% (active). In addition, the growth inhibition in assay [5] (setting [7]) was 58%; in assay [5] (setting [8]), 99% (active); in assay [5] (at 50.0 µM) it was 92.8% (active).
With `CC(=O)OC1COC(SC(=N)N)C(OC(C)=O)C1OC(C)=O` (configuration not stated), the growth inhibition in assay [6] (at 50.0 µM) is 41.4% and 24.4% and 20%; in assay [1] (at 50.0 µM), 15.8% and 17.9% and -1.25%; in assay [2] (at 50.0 µM), 27.9% and 22.1% and 24.4%; in assay [3] (at 50.0 µM), 19.6% and -30.5% and -41.8%; in assay [4] (at 50.0 µM), 1.65% and 6.55% and -1.75%; in assay [5] (at 50.0 µM) it was 22.6% and 29.1% and 4.55%.
With `CCCCCCCCCCN`, the growth inhibition in assay [6] (setting [7]) is 1%; in assay [6] (setting [8]) it was 51%; in assay [6] (at 50.0 µM), 65.8%; in assay [1] (setting [7]) it was -1%; in assay [1] (setting [8]), 13%; in assay [1] (at 50.0 µM), 34.6%. For the same molecule, the growth inhibition was 6% in assay [3] (setting [7]); 19% in assay [3] (setting [8]); 42.2% in assay [3] (at 50.0 µM); 7% in assay [4] (setting [7]); 30% in assay [4] (setting [8]); 47.2% in assay [4] (at 50.0 µM). Moreover, the growth inhibition was 6% in assay [5] (setting [7]), 36% in assay [5] (setting [8]) and 46.8% in assay [5] (at 50.0 µM).
In the case of `O=[N+]([O-])C12CCCCC1([N+](=O)[O-])CCCC2` (configuration not stated), the growth inhibition in assay [1] (setting [7]) is -5%; in assay [1] (setting [8]) it was 30%; in assay [1] (at 50.0 µM), 21.6%; in assay [2] (setting [7]) it was -3%; in assay [2] (setting [8]), 33%; in assay [2] (at 50.0 µM) it was 35.5%. In addition, the growth inhibition in assay [3] (setting [7]) was -9%; in assay [3] (setting [8]) it was 22%; in assay [3] (at 50.0 µM) it was 31.1%; in assay [4] (setting [7]), -1%; in assay [4] (setting [8]), 65%; in assay [4] (at 50.0 µM) it was 84.8% (active). Further, the growth inhibition in assay [5] (setting [7]) was 0%; in assay [5] (setting [8]), 28%; in assay [5] (at 50.0 µM), 37.8%.
For the molecule `COc1ccccc1/C=C(\NC(=O)c1ccccc1)c1nc2ccccc2[nH]1`, the growth inhibition was 42% in assay [6] (setting [7]); 96% (active) in assay [6] (setting [8]); 97.8% (active) in assay [6] (at 50.0 µM); 38% in assay [2] (setting [7]); 99% (active) in assay [2] (setting [8]); 96.4% (active) in assay [2] (at 50.0 µM). Further, the growth inhibition is 16% in assay [3] (setting [7]); 74% (active) in assay [3] (setting [8]); 95% (active) in assay [3] (at 50.0 µM); 3% in assay [4] (setting [7]); 88% (active) in assay [4] (setting [8]); 98% (active) in assay [4] (at 50.0 µM). Further, the growth inhibition in assay [5] (setting [7]) was 21%; in assay [5] (setting [8]), 96% (active); in assay [5] (at 50.0 µM) it was 96.4% (active).
Regarding `Cc1ccc(S(=O)(=O)OCC(O)C(O)COS(=O)(=O)c2ccc(C)cc2)cc1` (configuration not stated), the growth inhibition in assay [6] (at 50.0 µM) is 35.8% and -13.8% and 12.6%; in assay [1] (at 50.0 µM), -10.2% and -4.45% and -13.8%; in assay [2] (at 50.0 µM), 25.3% and -27.6% and -5.9%; in assay [3] (at 50.0 µM), 11.1% and -21.9% and -13.5%; in assay [4] (at 50.0 µM), 9.15% and -12.4% and 6.35%; in assay [5] (at 50.0 µM), 26.1% and -1.9% and -2.9%.
As to `CN=C(N)NN=C(c1ccc(Cl)cc1)c1ccc(Cl)cc1`, the growth inhibition in assay [1] (setting [7]) is 30%; in assay [1] (setting [8]) it was 99% (active); in assay [1] (at 50.0 µM), 91.2% (active); in assay [2] (setting [7]), 51%; in assay [2] (setting [8]), 99% (active); in assay [2] (at 50.0 µM) it was 87.5% (active). For the same molecule, the growth inhibition in assay [3] (setting [7]) is 48%; in assay [3] (setting [8]) it was 98% (active); in assay [3] (at 50.0 µM) it was 85% (active); in assay [4] (setting [7]), 52%; in assay [4] (setting [8]), 99% (active); in assay [4] (at 50.0 µM), 83.2% (active). Moreover, the figures for the growth inhibition in assay [5] (setting [7]), in assay [5] (setting [8]) and in assay [5] (at 50.0 µM) were 25%, 98% (active) and 92.4% (active), respectively.

These data come from PubChem BioAssay (NCI).
